# Measurements: article PMC8384837, “Expanding the binding specificity for RNA recognition by a PUF domain”
# What was measured:
# Experiment in all cases: yeast three-hybrid, YBZ-1, SC-Leu-His + 0.5 mM 3-AT, 4 days
# Conditions in all cases: tags: N-Gal4 AD-HA kept; label: inside an RPR1-promoter hybrid RNA with tandem MS2 sites; ssRNA
# PUM1 PUF domain R8-HFL = PUM1 PUF domain R8-HFL (Homo sapiens, UniProt Q14671 828-1176, N1122H;Y1123F;Q1126L)
# Method in brief: (§1)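 The interaction score is the logarithmic change in variant frequency from input to selection. It uses log2, with a pseudocount of 1 for absent variants, and frequencies came from PCR-amplified, Illumina-sequenced repeat regions. The libraries were Pumilio-1 PUF domains randomized at the three base-contacting residues per repeat, co-expressed with matching RNA elements in strain YBZ-1 (LexA–MS2 coat fusion, HIS3 reporter). Plating lasted four days on SC-Leu (input) or SC-Leu-His + 0.5 mM 3-AT (selection).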
# PUM1 PUF domain R8-DYR = PUM1 PUF domain R8-DYR (Homo sapiens, UniProt Q14671 828-1176, N1122D;Q1126R)
# Method in brief: as §1
# PUM1 PUF domain R8-KRH = PUM1 PUF domain R8-KRH (Homo sapiens, UniProt Q14671 828-1176, N1122K;Y1123R;Q1126H)
# Method in brief: as §1
# PUM1 PUF domain R3-LWI = PUM1 PUF domain R3-LWI (Homo sapiens, UniProt Q14671 828-1176, C935L;R936W;Q939I)
# Method in brief: as §1
# PUM1 PUF domain R3-SSD = PUM1 PUF domain R3-SSD (Homo sapiens, UniProt Q14671 828-1176, C935S;R936S;Q939D)
# Method in brief: as §1
# PUM1 PUF domain R6-LYA = molecular target: T1, PUM1 PUF domain R6-LYA (Homo sapiens, UniProt Q14671 828-1176, N1043L;Q1047A)
# T1 sequence: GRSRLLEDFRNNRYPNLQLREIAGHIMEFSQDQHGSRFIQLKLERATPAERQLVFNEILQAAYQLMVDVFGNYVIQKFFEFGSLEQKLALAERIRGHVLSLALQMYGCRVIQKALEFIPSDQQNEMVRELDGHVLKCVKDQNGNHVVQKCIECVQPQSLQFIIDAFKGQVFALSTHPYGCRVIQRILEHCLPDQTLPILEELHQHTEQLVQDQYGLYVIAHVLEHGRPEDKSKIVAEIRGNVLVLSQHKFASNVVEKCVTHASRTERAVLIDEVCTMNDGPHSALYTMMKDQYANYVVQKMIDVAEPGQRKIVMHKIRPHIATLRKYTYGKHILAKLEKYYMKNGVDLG
# Method in brief: as §1
# PUM1 PUF domain R3-VRH = PUM1 PUF domain R3-VRH (Homo sapiens, UniProt Q14671 828-1176, C935V;Q939H)
# Method in brief: as §1
# PUM1 PUF domain R1-KFV = PUM1 PUF domain R1-KFV (Homo sapiens, UniProt Q14671 828-1176, S863K;R864F;Q867V)
# Method in brief: as §1
sequence,measurement,setting,value
GGCUAGAACUAGUGGAUCCCCCGGCGCCCGGCGGCUCGAGCCCGGGUAAGCGUAAAUAGUCUGCAUGCCGCCGGGCGCCAUGCCUGCAGGUCGACUCUAGAAAACAUG,binding signal,PUM1 PUF domain R8-HFL,2.79 log2 enrichment (interaction score)
same,binding signal,PUM1 PUF domain R8-DYR,3.04 log2 enrichment (interaction score)
same,binding signal,PUM1 PUF domain R8-KRH,2.93 log2 enrichment (interaction score)
GGCUAGAACUAGUGGAUCCCCCGGCGCCCGGCGGCUCGAGCCCGGGUAAGUGUAAGUAGUCUGCAUGCCGCCGGGCGCCAUGCCUGCAGGUCGACUCUAGAAAACAUG,binding signal,PUM1 PUF domain R3-LWI,3.8 log2 enrichment (interaction score)
same,binding signal,PUM1 PUF domain R3-SSD,2.19 log2 enrichment (interaction score)
GGCUAGAACUAGUGGAUCCCCCGGCGCCCGGCGGCUCGAGCCCGGGUAAGUGUAAAUAGUCUGCAUGCCGCCGGGCGCCAUGCCUGCAGGUCGACUCUAGAAAACAUG,binding signal,PUM1 PUF domain R6-LYA,2.58 log2 enrichment (interaction score)
same,binding signal,PUM1 PUF domain R8-DYR,0.87 log2 enrichment (interaction score)
same,binding signal,PUM1 PUF domain R3-VRH,4.55 log2 enrichment (interaction score)
GGCUAGAACUAGUGGAUCCCCCGGCGCCCGGCGGCUCGAGCCCGGGUAAGUGAAAAUAGUCUGCAUGCCGCCGGGCGCCAUGCCUGCAGGUCGACUCUAGAAAACAUG,binding signal,PUM1 PUF domain R6-LYA,1.91 log2 enrichment (interaction score)
GGCUAGAACUAGUGGAUCCCCCGGCGCCCGGCGGCUCGAGCCCGGGUAAGUGUAAAUUGUCUGCAUGCCGCCGGGCGCCAUGCCUGCAGGUCGACUCUAGAAAACAUG,binding signal,PUM1 PUF domain R1-KFV,3.92 log2 enrichment (interaction score)
